We go through 40 molecules from PubChem BioAssay (NCI).

Compounds without any hit were thinned out: in the full panel of roughly 83,000, 20% have a hit.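 For each line, cells grew in 96-well plates with the test compound present at a single concentration for 48 hours.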 Active and inactive are the calls of the source. Rule for the calls: active = growth percent below 10; inactive = the rest.

The subject of the experiment is SK-MEL-2 melanoma. Briefly: NCI-60 one-dose screen, 48 h (100 = growth as untreated, 0 = no growth, -100 = all killed). The settings on record: 10 µM unless noted.
In the case of `CC(=O)OC[C@]12CC[C@@H]([C@@H](C)c3nnc(-c4ccncc4)o3)[C@@H]1[C@H]1CC[C@@H]3[C@@]4(C)CC[C@H](OC(C)=O)C(C)(C)[C@@H]4CC[C@@]3(C)[C@]1(C)CC2`, the growth was 82.3% (inactive).

Regarding `CN(Cc1ccccc1)c1nc(Cl)c(C2CC(c3ccccc3)=NN2c2ccccc2)s1` (stereo not given), the growth was 78.5% (inactive).

With `CSc1nc(C)c([N+](=O)[O-])c(N)n1`, the growth was 109% (inactive).

With `CN1CCN(Cc2ccc(NC(=O)c3cncc(C#Cc4cnc(N)c5ccc(F)cc45)c3)cc2C(F)(F)F)CC1`, the growth is -55.1% (active).

As to `CN1CCN(C(=O)[C@@]2(C)CC[C@]3(C)CC[C@]4(C)C(=CC[C@@H]5[C@@]6(C)CCC(=O)NC(C)(C)[C@@H]6CC[C@]54C)[C@@H]3C2)CC1`, the growth is 78.3% (inactive).

On to `COc1ccc(/C=C2\CN(C(=O)C(Cl)Cl)C/C(=C\c3ccc(OC)cc3)C2=O)cc1`, for which the growth was 68.6% (inactive).

For the molecule `O=C(NNc1cnccn1)c1nc2cc(F)ccc2n2cccc12`, the growth is 40.8% (inactive).

As for `COc1cc(/C=C2\CN(S(=O)(=O)c3ccccc3)C/C(=C\c3cc(CN4CCCCC4)c(O)c(OC)c3)C2=O)cc(CN2CCCCC2)c1O`, the growth is 104% (inactive).

As for `COc1ccc(/C=C/C(c2cc(OC)c(OC)c(OC)c2)n2ccnc2)cc1O` (stereo not given), the growth was 41.7% (inactive).

Regarding `C/C=C(/C)n1cnc2c(Nc3ccccn3)nc(Cl)nc21`, the growth is 97.1% (inactive).

Take `Oc1ccc(/C=C/c2ccc(O)cc2)cc1`: the growth is 90.8% (inactive).

With `C#CCOc1cccc(-c2ncnc3cc(NC(=O)C=C)ccc23)c1`, the growth was 46.7% (inactive).

Turning to `CCOC(=O)c1nn(CC(O)c2ccccc2)c(NC(=O)Nc2cccc(F)c2)c1C` (stereo not given), the growth is 95% (inactive).

For `O=C(N/N=C\c1ccccc1S(=O)(=O)O)N/N=C/c1ccccc1S(=O)(=O)O`, the growth is 99.8% (inactive).

For the molecule `CC[C@]12C=CCN3CC[C@@]4(c5ccc(OC)cc5N(C)[C@H]4[C@@](O)(C(=O)OC)[C@@H]1OC(=O)CCC[P+](c1ccccc1)(c1ccccc1)c1ccccc1)[C@@H]32`, the growth is -65.3% (active).

For the molecule `CCCn1nc(C(=O)N(C)Cc2ccccc2)c2c1CCC(N1CCc3ccccc31)C2` (stereo not given), the growth is 106% (inactive).

With `C=C1C(=O)O[C@H]2[C@H]1CC/C(COC(=O)/C=C\C(=O)NCc1ccc(Cn3c(=O)sn(CCCl)c3=O)cc1)=C\CC[C@@]1(C)O[C@@H]21`, the growth was 85.8% (inactive).

For `COC(=O)c1ccc(NC(=O)Nc2ccc(C(=O)OC)cc2)cc1`, the growth was 88% (inactive).

Turning to `O=C(O)c1cn(C2CC2)c2cc(N3CCN(C(=O)Nc4nc(-c5ccc(Br)cc5)cs4)CC3)c(F)cc2c1=O`, the growth was -17% (active).

Take `NC(=O)c1c(NC(=O)c2cccc(C(F)(F)F)c2)sc2c1CCC(=O)C2`: the growth is -18.5% (active).

Turning to `CC1=C(C(=O)Nc2ccccc2)C(c2ccc3c(c2)OCO3)NC(=S)N1` (stereo not given), the growth is 106% (inactive).

For the molecule `NS(=O)(=O)c1ccc(-c2cc(-c3nnc(SCC(=O)Nc4ccc(C(=O)/C=C/c5ccc(Cl)cc5)cc4)n3-c3ccccc3)c3ccccc3n2)cc1`, the growth was 105% (inactive).

As to `COC(=O)c1cc(Br)ccc1O`, the growth was 101% (inactive).

In the case of `C=C1C(=O)O[C@H]2[C@H]1CC/C(COC(=O)/C=C/C(=O)OC/C1=C/CC[C@@]3(C)O[C@H]3[C@H]3OC(=O)C(=C)[C@@H]3CC1)=C\CC[C@@]1(C)O[C@@H]21`, the growth was 93.4% (inactive).

For `CNC1=CC(=O)c2c(C(=O)OC)c(C)[n+]([O-])c(C)c2C1=O`, the growth was 70.7% (inactive).

Consider `O=C(Nc1ncccc1OCc1ccccc1)NC1CCCCCC1`, for which the growth is 91.9% (inactive).

Take `O=C1/C(=C\c2cccc3nccnc23)SC(=S)N1CCc1ccc(O)cc1`: the growth is 108% (inactive).

As for `O=C1/C=C/[C@@H](O)[C@@H]2C[C@@H](O)C[C@H]2/C=C/CCC[C@@H](O)CCO1`, the growth was 122% (inactive).

Consider `Cc1ccc(CNc2c3ccccc3nc3ccccc23)cc1`, for which the growth is 42.7% (inactive).

For `Cc1ccnc(Nc2ccc([N+](=O)[O-])c(NCCN3CCOCC3)n2)c1`, the growth is 51.5% (inactive).

`CSc1nn2c(-c3ccc4ccccc4c3)ccnc2c1C#N`: the growth was -7.77% (active).

For the molecule `COc1cc2nc3sc(C(=O)Nc4ccc(C(=O)OC(C)C)cc4)c(C(=O)Nc4ccc(Cl)cc4C)n3c(=O)c2cc1OC`, the growth was 110% (inactive).

For the molecule `COC(=O)/C=C1/SC(=Nc2ccc([N+](=O)[O-])cc2)N(CCc2c[nH]c3ccc(O)cc23)C1=O`, the growth is 39.7% (inactive).

`O=S1(=O)C=C(c2ccccc2)C(c2ccccc2)=C1`: the growth was 52.1% (inactive).

Take `O=C(O)COc1ccc(Cl)c(Cl)c1`: the growth is 118% (inactive).

Consider `O=C1/C(=C/c2ccccn2)NC(=S)N1c1ccccc1Cl`, for which the growth is 119% (inactive).

As to `CCS/C(Nc1ccccc1)=C(\C#N)C(=O)Nc1ccc(OC)cc1`, the growth was -0.335% (active).

With `COc1ccc(C(=O)N2c3ccccc3Sc3ccccc32)c(C(F)(F)F)c1`, the growth is 47% (inactive).

For `Cc1ccc(-c2csc(NC(=O)c3ccccc3CN3C(=O)c4ccccc4C3=O)n2)cc1`, the growth is 97.3% (inactive).

With `CNC(=O)c1cc(Oc2cccc3nc(NC(=O)Nc4cc(C(F)(F)F)ccc4Cl)ccc23)ccn1`, the growth was 119% (inactive).
